KB-V1 MDR tox: KB-V1 MDR subline cytotoxicity. KB-V1 MDR cells viability, CellTiter-Glo, 72 h. Potency, µM (doses to about 46.1 µM), most hits filed as cytotoxic. hit rate 3.4% among 400,000; also: potency is read from the fitted curve at half-maximal effect; nearly all actives have a fitted effect of over 60% in size
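KB-V1 MDR subline cells in DMEM (phenol-red free, 10% FBS) exposed to compounds in qHTS concentration series for 72 h at 37 degrees C. Viability read by CellTiter-Glo luminescence; concentration-effect curves fitted after normalization and correction.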
PI4K2A inh: PI4K2A (human) kinase inhibition; purified PI4K2A, ADP-Glo luminescence, 1 h; hits give low values; activity change, negative = inhibition, % at 76.9 µM; hit rate 0.13% among 420,000; AID 1346378; in the data active = activity change below about -50%; inconclusive = mostly about -30% to -49%;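 also: -100% = wells without enzyme as full effect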
Target sequence (Q9BTU6 whole entry, looked up): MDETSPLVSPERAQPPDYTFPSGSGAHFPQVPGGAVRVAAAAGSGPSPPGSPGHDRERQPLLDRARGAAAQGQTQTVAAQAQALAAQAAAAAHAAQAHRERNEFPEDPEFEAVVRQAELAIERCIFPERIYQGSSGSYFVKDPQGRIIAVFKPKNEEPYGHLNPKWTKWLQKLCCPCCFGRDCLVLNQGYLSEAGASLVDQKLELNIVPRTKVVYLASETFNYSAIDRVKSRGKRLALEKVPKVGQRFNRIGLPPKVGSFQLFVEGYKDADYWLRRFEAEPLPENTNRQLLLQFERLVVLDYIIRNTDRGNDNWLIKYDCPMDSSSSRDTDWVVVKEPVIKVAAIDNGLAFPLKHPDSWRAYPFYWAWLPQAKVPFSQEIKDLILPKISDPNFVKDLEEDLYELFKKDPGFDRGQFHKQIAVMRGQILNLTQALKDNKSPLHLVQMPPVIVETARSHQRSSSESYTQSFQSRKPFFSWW
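ADP-Glo luminescence measured ADP generated by PI4K2A enzyme (4 ug/mL before mixing) with 1.2 mM PI substrate (pre-mix) and 300 microM ATP (pre-mix). Tris pH7.5 buffer with MgCl2, Triton X-100; 1 h reaction at ambient temperature.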
A549 tox: counter-screen for Nrf2 inhibitors: cytotoxicity in A549 cells | A549 ARE-Fluc cells, CellTiter-Fluor viability, 18-24 h | Potency, µM (highest dose often 46 µM), for inactives: at the highest dose activity change, negative = cytotoxicity, usual class: inhibitors | hit rate 0.16% among 390,000 | AID 504648; also: potency is read from the fitted curve at half-maximal effect
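A549 ARE_Fluc cells in 5% FBS OPTI-MEM were exposed to compounds in concentration-response for 18-24 h at 37 deg C. Viability was read by CellTiter-Fluor fluorescence (Ex 405/Em 525) after 30 min, before the luciferase read.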
Giardia kill: kills Giardia lamblia | Giardia lamblia trophozoite viability | activity change, % at 7.66 µM, hits read low | hit rate 0.15% among 340,000; in the data active = activity change below about -80%; inconclusive = between about -30% and that limit;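 also: parasites exposed to compound for two days anaerobically before the ATP read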
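Compounds were tested on trophozoites seeded at 100 cells/well and held 48 hrs at 37 deg C anaerobically. An ATP-based luminescent kit measured the remaining live cells.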
KB-3-1 tox: kills parental KB-3-1 adenocarcinoma cells. KB-3-1 viability, CellTiter-Glo ATP luminescence, 72 h. Potency, µM (highest dose often 46.1 µM), most hits filed as cytotoxic. hit rate 1.4% among 400,000; also: potency is read from the fitted curve at half-maximal effect; nearly all actives have a fitted effect of over 60% in size
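Cells are dispensed, compounds pinned in, plates held at 37 °C for 72 h, then CellTiter-Glo is added and luminescence read after 10 minutes. Cell line: parental KB-3-1 in phenol-red-free DMEM, 10% FBS.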
Nrf2 inh: inhibitors of Nrf2 signaling. A549 ARE-Fluc reporter, luciferase luminescence, 18-24 h. Potency, µM (series often up to 46 µM), without a hit: at the highest dose activity change, negative = inhibition, actives largely listed as inhibitors. hit rate 2.1% among 360,000; also: potency is read from the fitted curve at half-maximal effect; nearly all actives have a fitted effect of over 60% in size
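Concentration-response testing used A549 ARE_Fluc cells at 5000 cells/well. Following an 18-24 h compound incubation, viability was read by fluorescence (Ex 405/Em 525) and luciferase output by luminescence.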
Active calls of the source: *; i = inactive; ? = inconclusive; . = not tested or not shown. Hits are enriched below; roughly 5.7% of the tested compounds scored in any of these assays. Unless noted, calls follow the shape of the dose curve; as a rule, active = well fitted curve in the direction sought with a large enough effect; inconclusive = small, poorly fitted or top-dose-only effect, or another doubt; inactive = no such curve, though single readings can be large; an effect the other way counts as inactive or inconclusive. Unless noted, % is scaled to controls: 0 for no effect and ±100 for the full control effect.

SMILES	KB-V1 MDR tox	PI4K2A inh	A549 tox	Giardia kill	KB-3-1 tox	Nrf2 inh
O=C1CC(c2ccc(F)cc2)c2c(c3ccccc3oc2=O)O1 (stereo not given)	i	1	-8%	.	i	6%
COc1cccc(-n2c(-c3ccoc3)nc3ccccc3c2=O)c1	15µM*	-1	-21%	-2	i	12%
CCC1CN2CCc3cc(OC)c(OC)cc3C2CC1CC1NCCc2c1[nH]c1ccc(O)cc21 (stereo not given)	i	-3	1.2µM*	16	0.41µM*	0.52µM*
COc1cc([C@@H]2c3cc4c(cc3C[C@H]3COC(=O)[C@@H]32)OCO4)cc(OC)c1O	i	.	-5%	2	?	?
Cn1cc(C2=C(c3cn(C4CCN(Cc5ccccn5)CC4)c4ccccc34)C(=O)NC2=O)c2ccccc21	.	3	.	.	.	.
CCOC(=O)[C@]12Cc3ccccc3[C@H]1N(Cc1ccccc1)C(=O)c1cc(F)c(F)cc12	10µM*	-1	.	.	23µM*	.
CSCCC(c1nnnn1Cc1ccccc1)N1CCC(n2c(=O)[nH]c3ccccc32)CC1 (stereo not given)	10µM*	9	.	.	i	.
C[C@]12C/C(=C/O)C(=O)C[C@@H]1CC[C@@H]1[C@@H]2CC[C@@]2(C)[C@H]1CC[C@]2(C)O	.	0	.	.	.	.
O=C(COc1ccc(Cl)cc1)N1CCN(Cc2ccc([N+](=O)[O-])cc2)CC1	i	3	-21%	14	?	?
CCOC(=O)C(O)(c1ccc(N(CC)S(=O)(=O)c2ccc(C)cc2)cc1)C(F)(F)F (stereo not given)	18µM*	1	?	-21	i	?
OCc1cccc[n+]1CCc1ccccc1	i	0	-2%	-4	i	7.3µM*
Cc1nnc2ccc(-c3cccc(C(F)(F)F)c3)nn12	12µM*	-6	0%	?	i	-20%
CSCCC(c1nnnn1Cc1ccccc1)N1CCC2(CC1)C(=O)NCN2c1ccccc1 (stereo not given)	15µM*	-1	.	.	i	.
NC1CC1c1ccccc1 (stereo not given)	.	3	.	.	.	.
CSCCC(c1nnnn1C1CCCCC1)N1CCC(n2c(=O)[nH]c3ccccc32)CC1 (stereo not given)	i	-7	.	.	i	.
O=C(c1ccccc1)c1ccc2nc(N3CCN(c4ccc(F)cc4)CC3)c3nncn3c2c1	.	1	0%	.	.	?
S=c1[nH]nc(-c2ccn[nH]2)n1-c1ccccc1Cl	?	-3	12%	17	i	?
COC(=O)C1=C(c2ccc(F)cc2OCc2ccccc2)C[C@@H]2CC[C@H]1N2C(=O)NC1Cc2ccccc2C1	i	-2	-17%	5	?	16µM*
O=c1[nH]c2ccccc2n1C1CCN(C(c2cccs2)c2nnnn2Cc2ccccc2)CC1 (stereo not given)	15µM*	-1	.	.	?	.
O=C(Nc1ccccc1F)Oc1cccc(OC(=O)Nc2ccccc2F)c1	i	3	0%	20	i	?
CC(=O)c1cn(Cc2ccc(F)cc2)c2ccccc12	?	-3	7%	-10	i	?
O=C(COc1cc(Cl)ccc1Cl)Nc1ccc(Cl)cc1C(=O)c1ccccc1	.	6	0%	.	.	6%
Cc1ccc(S(=O)(=O)CC(C)(O)C(=O)Nc2cccc(C(F)(F)F)c2)cc1 (stereo not given)	i	-1	6%	-6	i	.
O=C(c1cccs1)c1cn(Cc2ccccc2Cl)c2ccccc12	7.3µM*	3	-3%	-28	i	-17%
COc1ccc(NC2Oc3cc4c(cc3C(c3cc(OC)c(OC)c(OC)c3)C2C)OCO4)cc1 (stereo not given)	5.8µM*	-3	?	3	1.6µM*	?
O=[N+]([O-])c1ccc(C2[C@H]3C(c4ccccc4)=NC4(CCCC4)N23)cc1 (stereo not given in full)	i	1	12%	-1	i	?
CSCCC(c1nnnn1C1CCCC1)N1CCC(n2c(=O)[nH]c3ccccc32)CC1 (stereo not given)	23µM*	1	.	.	i	.
CC(C)C[C@H]1CN([C@@H](CC(C)C)CN2CCCC2CN2C(=S)NC[C@@H]2Cc2ccc(O)cc2)C(=S)N1CC1CCCCCC1 (stereo not given in full)	?	3	-16%	-15	?	?

Assay outcomes as filed in PubChem.
